Compound activity (PubChem BioAssay)
Most compounds without a hit are left out; they make up all but 19% or so of the library.
HT1080-NT tox = kills 2HG-producing HT-1080-NT fibrosarcoma cells; HT-1080-NT fibrosarcoma viability, CellTiter-Glo ATP luminescence, 48 h; Potency, µM (doses to about 46.1 µM), hits mostly cytotoxic; 360,000 tested, 1.6% active; AID 686970;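 further: NT is the 2HG producing partner of a matched IDH1 knockdown line; nearly all actives have a fitted effect of over 55% in size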
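HT-1080-NT; 750 cells/well; 5% FBS RPMI; 48 h compound, 37 degrees C; CellTiter-Glo luminescence; curve fitting and curve-class assignment.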
TDP1 cell noCPT = qHTS for Inhibitors of human tyrosyl-DNA phosphodiesterase 1 (TDP1): qHTS in cells in absence of CPT. DT40 Tdp1-/- hTDP1 cells, no CPT, ATP luminescence, 48 h. Potency, µM (series often up to 46.2 µM), most hits filed as inhibitors. 420,000 tested, 15% active. AID 686978, 2013; further: nearly all actives have a fitted effect of over 55% in size
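Growth kinetics read by CellTiter-Glo luminescence after ≥48 hr at 37 °C. Cells: DT40 Tdp1-/- stably carrying human TDP1, 400 per well, compound exposure in the absence of CPT (DMSO vehicle).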
TDP1 cell CPT = growth inhibition of DT40 Tdp1-/-;hTDP1 cells with camptothecin (screen for TDP1 inhibitors). chicken DT40 Tdp1-/-;hTDP1 cells + 20 nM CPT, ATP luminescence, 48 h. Potency, µM (doses to about 46.2 µM), actives largely listed as inhibitors. 420,000 tested, 12% active. AID 686979; further: nearly all actives have a fitted effect of over 55% in size
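Cell growth measured by CellTiter-Glo luminescence after a minimum 48 h, 37 C compound exposure with 20 nM CPT in Tdp1-knockout DT40 cells stably expressing hTDP1, seeded 400/well; qHTS titration format.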
IL1B secr inh = inflammasome signaling inhibition, IL-1 beta readout; THP-1 LPS/ATP IL-1B secretion, AlphaLISA, 16 h; hits give low values; activity change, % at 57.5 µM; 360,000 tested, 4.7% active; AID 743279; in the data active means activity change below about -50%; inconclusive means mostly about -30% to -49%
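THP-1 cells pretreated 1 hr with compounds (up to 57.5 uM final), then stimulated with LPS (250 ng/mL final) plus ATP (1.25 mM final); secreted IL-1B measured by AlphaLISA after 16 hr, decreased signal indicating inhibition.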
HT1080 IDH1KD tx = kills HT-1080 cells with IDH1 knockdown; HT-1080 IDH1 knockdown viability, ATP luminescence, 48 h; Potency, µM (doses to about 46.1 µM), actives largely listed as cytotoxic; 360,000 tested, 2% active; AID 686971
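Luminescent ATP read-out (CellTiter-Glo, 10 min at room temperature) after 48 h compound exposure at 37 °C gave viability of IDH1-knockdown HT-1080 cells. Activity was normalised to DMSO and cell-free wells, then fitted as concentration-response curves.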
Hits are given with their value. Unless noted, the call rests on the fitted dose curve; in most records, active means well fitted curve in the direction sought with a large enough effect; inconclusive means small, poorly fitted or top-dose-only effect, or another doubt; inactive means no such curve, though single readings can be large; an effect the other way counts as inactive or inconclusive.

Screening Cc1nn(CC(=O)Nc2ccc3c(c2)nc2n3CCN(C3CCCCC3)C2)c(=O)c2ccccc12 returned HT1080-NT tox inactive, TDP1 cell noCPT inconclusive, TDP1 cell CPT inconclusive, IL1B secr inh inactive and HT1080 IDH1KD tx inactive.
Screening COc1ccc(/C=C2/Sc3ccc(C(=O)NCCN4CCCCCC4)cc3NC2=O)cc1 returned HT1080-NT tox inactive, TDP1 cell noCPT 3.3µM, TDP1 cell CPT 3.7µM, IL1B secr inh -90 and HT1080 IDH1KD tx inactive.
Cc1cc(O)ccc1NC(=S)NC(=O)c1cncc(Br)c1 was read as HT1080-NT tox inactive, TDP1 cell noCPT 16µM, TDP1 cell CPT 15µM, IL1B secr inh inactive and HT1080 IDH1KD tx inconclusive.
For CCCn1c2ccccc2c2cnn(CC(=O)NCCCN3CCN(c4ccccc4)CC3)c(=O)c21 the results were HT1080-NT tox 18.4µM, TDP1 cell noCPT 20.6µM, TDP1 cell CPT inconclusive, IL1B secr inh inconclusive and HT1080 IDH1KD tx inconclusive.
`NC(=O)c1ccccc1NC(=O)CC12CC3CC(CC(C3)C1)C2` gave HT1080-NT tox inactive, TDP1 cell noCPT inconclusive, TDP1 cell CPT 21µM, IL1B secr inh inactive and HT1080 IDH1KD tx inactive.
Screening O=C1c2[nH]nc(-c3ccccc3O)c2C(c2ccc(Cl)cc2)N1Cc1ccco1 (stereo not given) returned TDP1 cell noCPT inconclusive and TDP1 cell CPT 16µM.
`COc1cc(C2=NOC(C(=O)NCc3ccccn3)C2)cc(OC)c1OC` (stereo not given) gave HT1080-NT tox inactive, TDP1 cell noCPT inconclusive, TDP1 cell CPT inactive, IL1B secr inh inactive and HT1080 IDH1KD tx inactive.
Cn1cc(/C=C/C(=O)c2ccccc2)c2ccccc21 was read as HT1080-NT tox inactive, TDP1 cell noCPT inconclusive, TDP1 cell CPT inactive, IL1B secr inh inactive and HT1080 IDH1KD tx inactive.
`OC(c1ccccc1)c1nc(-c2cccc(F)c2)cs1` (stereo not given) gave HT1080-NT tox inconclusive, TDP1 cell noCPT inactive, TDP1 cell CPT inactive, IL1B secr inh inactive and HT1080 IDH1KD tx inconclusive.
For O=C(O)/C(=C\c1ccc(Cl)cc1)c1ccc(F)cc1 the results were HT1080-NT tox inactive, TDP1 cell noCPT inactive, TDP1 cell CPT inactive, IL1B secr inh inactive and HT1080 IDH1KD tx inactive.
Screening O=C(Nc1cccc(F)c1)c1cnc2sc(N3CCCC3)nn2c1=O returned TDP1 cell noCPT 3.3µM and TDP1 cell CPT 2.3µM.
For Brc1cccc[n+]1Cc1ccccc1C[n+]1ccccc1Br the results were TDP1 cell noCPT inactive and TDP1 cell CPT inconclusive.
Screening CN(C)c1ncc2nc(-c3ccc(F)cc3)c(=O)n(-c3ccccc3)c2n1 returned TDP1 cell noCPT inactive and TDP1 cell CPT inactive.
For O=C(COc1cccc2c1CCN(Cc1ccc(Br)cc1)C2=O)N1CCOCC1 the results were HT1080-NT tox inactive, TDP1 cell noCPT 23µM, TDP1 cell CPT inconclusive, IL1B secr inh -63 and HT1080 IDH1KD tx inactive.
Cc1ccc(NC(=O)c2cc3ccccc3o2)cc1S(=O)(=O)N(C)C was read as HT1080-NT tox inconclusive, TDP1 cell noCPT inconclusive, TDP1 cell CPT 29µM, IL1B secr inh inactive and HT1080 IDH1KD tx inactive.
For CN1/C(=C\C=C(/C#N)C(=O)Nc2ccc(Cl)cc2)C(C)(C)c2ccccc21 the results were HT1080-NT tox inactive, TDP1 cell noCPT inconclusive, TDP1 cell CPT inconclusive, IL1B secr inh inactive and HT1080 IDH1KD tx inactive.
For CCC(CC)C(C(=O)NCc1ccccc1)N1CCN(C(=O)C2CCCO2)CC1 (stereo not given) the results were HT1080-NT tox inactive, TDP1 cell noCPT inactive, TDP1 cell CPT inactive, IL1B secr inh inactive and HT1080 IDH1KD tx inactive.
Screening COc1cc(S(=O)(=O)NC2CCCC2)ccc1F returned HT1080-NT tox inactive, TDP1 cell noCPT inactive, TDP1 cell CPT inactive, IL1B secr inh inactive and HT1080 IDH1KD tx inactive.
Screening CCOC(=O)c1c(C)n(-c2ccccc2)c2ccc(OCCN(C)C)cc12 returned HT1080-NT tox inconclusive, TDP1 cell noCPT inconclusive, TDP1 cell CPT inconclusive, IL1B secr inh -80.2 and HT1080 IDH1KD tx inconclusive.
